The source made the active and inactive calls.
Assays:
[1] = E. coli DRC41 culture turbidity changes, primary screen, E. coli filamentation inducer project, strain DRC41, OD650, 48 h (AID 1152);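 further: E. coli MC1000 strain DRC41 lacking acrAB efflux pump and sulA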; settings: E. coli DRC41 (acrAB sulA), higher = more signal, called active from +8 up or from −8 down
[2] = small-molecule binders of probe aLefty1, primary screen, biochemical, small-molecule microarray, 635/667 nm fluorescence (AID 1153); settings: higher = more signal;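 further: score merges spot fluorescence with signal-to-noise ratio from the scanned slide images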
[3] = PSAC antagonists in infected red cells, primary screen, cell-based, P. falciparum Indochina, OD700, 1 h (AID 1154); settings: P. falciparum Indochina infected RBC osmotic lysis, higher = more signal, called active from +8 up or from −8 down
[4] = PSAC antagonists in infected red cells, primary screen, cell-based, P. falciparum Indochina, OD700, 2 h (AID 1155);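 further: lysis reports solute entry through the parasite surface anion channel PSAC; channel blockers reduce lysis of infected cells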; settings: P. falciparum Indochina infected erythrocytes, osmotic lysis OD700; higher = more signal, called active from +8 up or from −8 down
[5] = osmotic lysis modulators in infected erythrocytes, primary screen, PSAC antagonist project, cell-based, P. falciparum Indochina, OD700, 3 h (AID 1156); settings: higher = more signal, called active from +8 up or from −8 down
[6] = PSAC antagonists in infected red cells, primary screen, cell-based, P. falciparum Indochina, OD700, 18 h (AID 1157); settings: P. falciparum Indochina infected erythrocytes, osmotic lysis OD700, 18 h; higher = more signal, called active from +8 up or from −8 down
[7] = modulators of S6 phosphorylation in cells, primary screen, cell-based, A549, cytoblot, luminescence, serum-stimulated (AID 1158); settings: A549 phospho-S6 cytoblot, 5 h, higher = more signal;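 further: serum-stimulated A549 lung adenocarcinoma cells; signal is phosphorylated S6 detected by cytoblot immunostaining with HRP secondary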
[8] = biological target: NADPH oxidase 2 (Homo sapiens) (UniProt P04839); assay: NOX2-dependent H2O2 signal modulators, primary screen, NOX inhibitor project, cell-based, HEK293-NOX2, PMA-stimulated, Amplex Red fluorescence (AID 1159); settings: 45 min, higher = more signal, called active from +8 up or from −8 down; further: test concentration not given here
[9] = biological target: NADPH oxidase 4 (Homo sapiens) (UniProt Q9NPH5); assay: NOX4-dependent H2O2 signal modulators, primary screen, NOX inhibitor project, cell-based, HEK293-NOX4, tetracycline-induced, Amplex Red fluorescence (AID 1160); settings: 45 min, higher = more signal, called active from +8 up or from −8 down
[10] = biological target: NADPH oxidase 5 (Homo sapiens) (UniProt Q96PH1); assay: NOX5-dependent H2O2 signal modulators, primary screen, NOX inhibitor project, cell-based, HEK293-NOX5, Amplex Red fluorescence (AID 1161); settings: HEK293-NOX5, ionomycin, 45 min, higher = more signal
[11] = A549 cell viability effects, profiling panel, calcein-AM fluorescence, 48 h, basal (AID 1162); settings: higher = more signal; further: test concentration not given here
[12] = adipocyte viability effects, profiling panel, cell-based, 3T3-L1 adipocytes, calcein-AM fluorescence, 48 h, basal (AID 1163); settings: 3T3-L1 adipocytes viability, higher = more signal; further: test concentration not given here
[13] = HepG2 cell viability effects, profiling panel, calcein-AM fluorescence, 48 h, basal (AID 1164); settings: higher = more signal; further: test concentration not given here
[14] = MM1S cell viability effects, profiling panel, calcein-AM fluorescence, 48 h, basal (AID 1165); settings: higher = more signal;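 further: viability of MM1S multiple myeloma cells under basal unstimulated conditions; test concentration not given here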
[15] = basal RPMI8226 viability, no added stimulus, profiling panel, cell-based, calcein-AM fluorescence, 48 h, PK04 Diversity Set (AID 1166); settings: RPMI8226 myeloma viability, higher = more signal;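 further: cells grown under basal conditions without added stimulus; test concentration not given here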
[16] = basal HepG2 mitochondrial membrane potential changes, profiling panel, cell-based, JC-1 fluorescence, 24 h, 100 nL compound (AID 1167); settings: higher = more signal; further: test concentration not given here
[17] = basal 3T3-L1 adipocyte mitochondrial potential changes, profiling panel, cell-based, JC-1 fluorescence, 3T3-L1 adipocytes, 24 h, 100 nL compound (AID 1168); settings: JC-1 mitochondrial fluorescence, higher = more signal, called active from +8 up or from −8 down; further: test concentration not given here
[18] = basal RPMI8226 mitochondrial membrane potential changes, profiling panel, cell-based, JC-1 fluorescence, 24 h, 100 nL compound (AID 1169); settings: RPMI8226 myeloma, JC-1 mitochondrial potential fluorescence, higher = more signal; further: test concentration not given here
[19] = basal MM1S mitochondrial membrane potential changes, profiling panel, cell-based, JC-1 fluorescence, 24 h, 100 nL compound (AID 1170); settings: higher = more signal; further: test concentration not given here
[20] = A549 lung cancer cell viability effects, profiling panel, resazurin fluorescence, 24 h, PK04 Diversity Set (AID 1171); settings: higher = more signal, called active from +8 up or from −8 down; further: test concentration not given here

Chain of NADPH oxidase 5 (Homo sapiens) (Q96PH1 whole entry, looked up): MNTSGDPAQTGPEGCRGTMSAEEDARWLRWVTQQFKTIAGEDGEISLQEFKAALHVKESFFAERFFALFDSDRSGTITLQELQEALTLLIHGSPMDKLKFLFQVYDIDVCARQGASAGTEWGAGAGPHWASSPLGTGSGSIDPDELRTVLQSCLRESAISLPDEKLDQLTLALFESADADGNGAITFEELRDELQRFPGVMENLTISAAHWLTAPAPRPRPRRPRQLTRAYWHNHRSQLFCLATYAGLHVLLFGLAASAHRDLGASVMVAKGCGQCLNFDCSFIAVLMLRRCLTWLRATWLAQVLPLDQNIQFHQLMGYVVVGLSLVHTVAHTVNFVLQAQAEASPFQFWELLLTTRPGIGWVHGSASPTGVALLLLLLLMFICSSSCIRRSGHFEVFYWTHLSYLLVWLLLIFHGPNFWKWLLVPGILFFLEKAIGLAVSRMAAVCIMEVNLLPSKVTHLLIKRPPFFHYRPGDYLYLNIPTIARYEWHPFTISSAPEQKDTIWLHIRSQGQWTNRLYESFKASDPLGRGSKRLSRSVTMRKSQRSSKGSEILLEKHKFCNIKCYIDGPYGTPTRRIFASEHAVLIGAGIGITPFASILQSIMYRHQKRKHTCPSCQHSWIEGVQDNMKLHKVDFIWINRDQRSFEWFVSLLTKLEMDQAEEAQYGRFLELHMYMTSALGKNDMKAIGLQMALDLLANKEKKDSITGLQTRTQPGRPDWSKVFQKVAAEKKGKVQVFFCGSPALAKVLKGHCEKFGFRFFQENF
Chain of NADPH oxidase 2 (Homo sapiens) (P04839 whole entry, looked up): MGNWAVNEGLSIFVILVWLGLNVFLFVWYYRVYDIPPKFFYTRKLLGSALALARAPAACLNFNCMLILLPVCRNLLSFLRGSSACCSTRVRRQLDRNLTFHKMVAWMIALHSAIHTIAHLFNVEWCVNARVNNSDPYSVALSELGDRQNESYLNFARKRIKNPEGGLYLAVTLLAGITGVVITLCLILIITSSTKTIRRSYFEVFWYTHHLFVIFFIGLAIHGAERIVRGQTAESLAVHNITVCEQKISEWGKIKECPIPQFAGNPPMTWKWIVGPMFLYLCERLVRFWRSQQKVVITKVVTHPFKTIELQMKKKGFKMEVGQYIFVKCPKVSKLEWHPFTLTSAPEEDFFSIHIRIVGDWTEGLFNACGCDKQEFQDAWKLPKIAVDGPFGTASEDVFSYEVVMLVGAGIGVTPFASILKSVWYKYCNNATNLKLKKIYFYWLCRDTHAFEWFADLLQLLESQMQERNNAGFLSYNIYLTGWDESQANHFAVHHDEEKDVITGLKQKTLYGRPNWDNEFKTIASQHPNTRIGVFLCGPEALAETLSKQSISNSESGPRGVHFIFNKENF
Chain of NADPH oxidase 4 (Homo sapiens) (Q9NPH5 whole entry, looked up): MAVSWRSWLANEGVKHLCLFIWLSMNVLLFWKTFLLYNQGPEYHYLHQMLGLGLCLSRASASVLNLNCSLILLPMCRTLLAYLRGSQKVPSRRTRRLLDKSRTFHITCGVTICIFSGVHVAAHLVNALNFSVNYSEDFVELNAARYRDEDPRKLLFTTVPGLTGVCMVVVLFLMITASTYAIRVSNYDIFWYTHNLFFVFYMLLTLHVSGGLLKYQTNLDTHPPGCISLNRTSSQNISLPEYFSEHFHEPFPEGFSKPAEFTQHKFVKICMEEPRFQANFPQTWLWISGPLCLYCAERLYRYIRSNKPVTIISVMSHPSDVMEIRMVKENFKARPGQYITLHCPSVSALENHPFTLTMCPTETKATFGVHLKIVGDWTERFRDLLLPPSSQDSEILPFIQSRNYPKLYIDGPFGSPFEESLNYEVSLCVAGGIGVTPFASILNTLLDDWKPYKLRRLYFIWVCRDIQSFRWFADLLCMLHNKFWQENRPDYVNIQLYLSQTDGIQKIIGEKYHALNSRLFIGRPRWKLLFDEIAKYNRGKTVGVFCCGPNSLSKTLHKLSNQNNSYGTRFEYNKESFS

SMILES	z-score [1]	composite z-score [2]	z-score [3]	z-score [4]	z-score [5]	z-score [6]	z-score [7]	z-score [8]	z-score [9]	z-score [10]	z-score [11]	z-score [12]	z-score [13]	z-score [14]	z-score [15]	z-score [16]	z-score [17]	z-score [18]	z-score [19]	z-score [20]
CCCCN1CC=CC23O[C@@H]4C=CCOC(=O)[C@@H]4[C@H]2C(=O)N(C(CO)C(C)C)[C@@H]3C1=O (stereo not given in full)	-0.62 (inactive)	-0.0697	1.16 (inactive)	0.574 (inactive)	1.06 (inactive)	0.407 (inactive)	-0.272	0.835 (inactive)	0.17 (inactive)	1.88	-0.503	-1.13	-0.803	0.543	-0.42	-0.528	-0.713 (inactive)	0.184	-0.071	-0.519 (inactive)
CN(C)CCCC[C@@H]1NC(=O)[C@@H]2C[C@H](C(=O)NCCCCCCNC(=O)CS)[C@H](c3cccc(OCCO)c3)N2C1=O	-0.0099 (inactive)	-0.416	3.24 (inactive)	0.681 (inactive)	-0.0935 (inactive)	0.496 (inactive)	1.91	2.03 (inactive)	0.84 (inactive)	1.84	-0.335	-0.668	1.27	0.843	0.405	1.6	0.252 (inactive)	-0.666	-0.871	-0.643 (inactive)
O=c1cccc(-c2ccccc2C(F)(F)F)o1	-0.934 (inactive)	0.69	0.168 (inactive)	0.761 (inactive)	-0.627 (inactive)	0.341 (inactive)	-0.67	0.409 (inactive)	0.0518 (inactive)	-0.982	-0.976	-0.0994	0.21	0.634	-0.475	-0.72	0.254 (inactive)	0.835	-1.3	-0.262 (inactive)
C=CCOC(=O)[C@H]1[C@@H]2C(=O)O[C@@H](c3ccccc3)[C@@H](c3ccccc3)N2[C@@H](c2ccc(OCCOC(=O)[C@@H]3C[C@@H]4C(=O)N[C@@H](Cc5ccccc5)C(=O)N4[C@@H]3c3ccc(O)cc3)cc2)[C@]12C(=O)Nc1ccccc12	-0.126 (inactive)	-0.0235	2.33 (inactive)	0.776 (inactive)	1.28 (inactive)	0.914 (inactive)	0.896	1.48 (inactive)	1.14 (inactive)	2.13	0.137	-0.156	-0.338	-1.31	0.0712	-1.37	-0.262 (inactive)	-0.616	-1.02	0.0598 (inactive)
C=CCOC(=O)[C@H]1[C@@H]2C(=O)O[C@@H](c3ccccc3)[C@@H](c3ccccc3)N2[C@@H](c2ccc(OCCOC(=O)[C@@H]3C[C@@H]4C(=O)N[C@@H](CC(C)C)C(=O)N4[C@@H]3c3ccc(O)cc3)cc2)[C@]12C(=O)Nc1ccc(I)cc12	0.833 (inactive)	0.106	2.77 (inactive)	1.33 (inactive)	2.31 (inactive)	-1.46 (inactive)	1.09	0.894 (inactive)	0.499 (inactive)	1.4	0.13	0.283	1.55	0.345	-0.207	-1.78	1 (inactive)	-0.438	-0.961	-0.629 (inactive)
C=CCC(OC(C)=O)[C@@H]1[C@@H](N(Cc2ccc(-c3cccc(C(F)(F)F)c3)o2)C(=O)Cc2ccc(OC)cc2)c2cc(OCCCO)ccc2N1C(=O)c1ccc2ccccc2n1 (stereo not given in full)	-0.797 (inactive)	-0.0046	0.83 (inactive)	0.74 (inactive)	0.959 (inactive)	0.289 (inactive)	0.342	-0.236 (inactive)	-1.23 (inactive)	-1.45	-0.0093	0.341	0.279	-1.2	-2.3	2.12	0.253 (inactive)	-0.616	1.42	-1.25 (inactive)
COC(=O)[C@@]1(Cc2ccc(OC)cc2)[C@H]2c3cc(C(=O)N(C)C)n(Cc4ccsc4Br)c3C[C@H]2CN1C(=O)c1ccccc1	-0.218 (inactive)	0.456	4.25 (inactive)	1.16 (inactive)	0.57 (inactive)	0.814 (inactive)	-0.87	0.555 (inactive)	0.536 (inactive)	0.316	-0.299	0.157	0.205	-0.859	-0.51	2.25	0.171 (inactive)	-0.484	-0.468	0.141 (inactive)
Cc1ccc(S[C@]2(C(=O)NCCCN(C)C)CC(=O)N(Cc3ccccc3Cl)[C@@H]2c2ccc(CO)cc2I)cc1	1.02 (inactive)	-0.0573	4.18 (inactive)	0.987 (inactive)	0.524 (inactive)	0.498 (inactive)	-0.344	0.255 (inactive)	-1.15 (inactive)	1.78	0.171	0.908	-0.696	-2.41	-3.15	1.25	0.722 (inactive)	-0.351	-0.984	0.515 (inactive)
C=CCOC(=O)[C@H]1[C@@H]2C(=O)O[C@@H](c3ccccc3)[C@@H](c3ccccc3)N2[C@@H](c2ccc(OCCOC(=O)[C@H]3C[C@H]4C(=O)NCC(=O)N4[C@H]3c3ccc(O)cc3)cc2)[C@]12C(=O)Nc1ccc(I)cc12	0.345 (inactive)	0.0359	2.6 (inactive)	2.66 (inactive)	1.02 (inactive)	1.33 (inactive)	0.839	1.54 (inactive)	1.5 (inactive)	1.22	-0.362	0.34	1.78	0.782	0.483	-1.63	0.266 (inactive)	-0.398	-1.43	0.144 (inactive)
Cc1ccc(F)cc1S(=O)(=O)N[C@@H]1CCN(Cc2ccc3[nH]ccc3c2)C1	-5.9 (inactive)	-0.238	3.05 (inactive)	0.843 (inactive)	0.255 (inactive)	0.673 (inactive)	-0.0977	-0.163 (inactive)	-1.11 (inactive)	-1.96	0.173	-0.939	-0.696	-3.43	-1.63	-1.33	-0.261 (inactive)	0.321	-1.34	-0.0035 (inactive)
[N-]=[N+]=NCc1ccccc1C[C@@]1(C(=O)O)N=C(c2ccc(OCCCO)cc2)O[C@@H]1c1ccccc1CN=[N+]=[N-]	0.583 (inactive)	0.313	22.1 (active)	4.92 (inactive)	-0.995 (inactive)	-0.336 (inactive)	1.03	0.887 (inactive)	1.54 (inactive)	2.03	0.737	0.2	0.0664	-0.274	-2.21	-0.168	-0.186 (inactive)	-0.477	-0.824	0.855 (inactive)
COc1ccc(NC(=O)O[C@H]2[C@H](OC(=O)Nc3ccc4c(c3)OCO4)[C@H](OC(=O)Nc3ccc4c(c3)OCO4)[C@@H](OC)O[C@@H]2CO)cc1	-0.723 (inactive)	0.114	13.7 (active)	1.26 (inactive)	0.99 (inactive)	0.597 (inactive)	-0.0897	-1.54 (inactive)	-0.399 (inactive)	-1.64	-0.798	0.568	-0.54	-0.714	-0.983	-0.0127	-0.213 (inactive)	-0.685	-1.19	-0.339 (inactive)
[N-]=[N+]=Nc1ccccc1[C@@H]1OC(c2ccc(OCCCO)cc2)=N[C@]1(Cc1ccccc1)C(N)=O	1.7 (inactive)	0.0576	30.7 (active)	31.3 (active)	2.22 (inactive)	3.17 (inactive)	-0.414	0.865 (inactive)	0.46 (inactive)	-1.48	0.289	-0.186	0.765	-0.835	-2.14	0.308	0.119 (inactive)	-0.719	-0.789	-0.199 (inactive)
CN(C)CCCC[C@@H]1NC(=O)[C@H]2C[C@@H](C(=O)NCc3ccc(F)cc3)[C@@H](c3ccc(O)cc3)N2C1=O	0.104 (inactive)	0.364	1.2 (inactive)	-0.0251 (inactive)	-6.5 (inactive)	0.153 (inactive)	-0.449	0.0836 (inactive)	0.799 (inactive)	0.195	0.334	0.0359	-0.372	-0.0511	-0.23	1.28	-0.365 (inactive)	-0.152	0.195	0.377 (inactive)
Cc1ccc(S[C@]2(C(=O)NCC(F)(F)F)CC(=O)N(C3CCCCC3)[C@@H]2c2ccc(CO)cc2)cc1	0.344 (inactive)	0.123	1.58 (inactive)	0.525 (inactive)	0.621 (inactive)	0.157 (inactive)	-0.14	-0.941 (inactive)	0.03 (inactive)	0.192	0.815	0.132	0.844	-1.03	-0.758	1.11	0.466 (inactive)	0.0558	-0.42	-0.0508 (inactive)
NC(=O)NCC#Cc1ccc2c(c1)[C@]1(C(=O)N2)[C@H](C(=O)Nc2nc3ccccc3s2)[C@H]2C(=O)O[C@H](c3ccccc3)[C@H](c3ccccc3)N2[C@@H]1c1ccc(OCCO)cc1	0.197 (inactive)	0.309	1.93 (inactive)	1.1 (inactive)	-0.166 (inactive)	0.737 (inactive)	0.169	0.681 (inactive)	0.611 (inactive)	0.715	-0.163	0.466	-1.43	-0.231	-0.349	-3.18	0.272 (inactive)	-1.14	-1.88	0.767 (inactive)
CC(C)C(=C=CC[C@@H](O)c1cccc(OCCO)c1)CCO	0.838 (inactive)	0.0919	2.96 (inactive)	0.108 (inactive)	0.607 (inactive)	0.233 (inactive)	0.617	-0.841 (inactive)	-0.471 (inactive)	-1.26	0.418	0.114	0.785	0.753	-0.25	0.436	0.258 (inactive)	0.314	-1.18	0.625 (inactive)

— PubChem BioAssay
